# Reference: PubChem BioAssay (NCI)
# About 79,000 compounds went through this panel and 15% of them were active in at least one assay; those are over-represented in the sample as a whole. A number with no mark means an inactive call. Active and inactive are the calls of the source. Rule as the data show it: active = growth inhibition above about 70%; inactive = the rest.
# Tests used:
# [1] = NCI Yeast Anticancer Drug Screen. Data for the rad52 strain (AID 147);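 also: 0% = growth of vehicle-treated control cultures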; conditions: S. cerevisiae rad52 mutant growth inhibition, active compounds read high
# How it was run: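 DNA repair-defective yeast; compound exposure; growth scored against vehicle controls.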
# [2] = NCI Yeast Anticancer Drug Screen. Data for the wt1 strain (AID 149);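 also: 0% = growth of vehicle-treated wt1 cultures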; conditions: S. cerevisiae wt1 strain (SPY 50644) growth inhibition, active compounds read high
# How it was run: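 Each compound is tested on wt1 yeast and the loss of growth versus vehicle gives the inhibition value.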
# [3] = NCI Yeast Anticancer Drug Screen. Data for the rad50EPP+ strain (AID 151);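 also: 0% = growth of vehicle-treated control cultures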; conditions: S. cerevisiae rad50 mutant strain, active compounds read high
# How it was run: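 rad50EPP+ yeast treated with test compounds. Readout: growth vs vehicle control.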
# [4] = NCI Yeast Anticancer Drug Screen. Data for the rad50 strain (AID 155);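 also: 0% = growth of vehicle-only cultures of the same strain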; conditions: S. cerevisiae rad50 strain growth inhibition, active compounds read high
# How it was run: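 Vehicle-treated cultures provide the reference for the growth inhibition reported for compound-exposed, repair-deficient yeast.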
# [5] = NCI Yeast Anticancer Drug Screen. Data for the mec2-1 strain (AID 157); conditions: S. cerevisiae mec2-1 strain, active compounds read high
# How it was run: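 Growth inhibition is read against vehicle-treated controls after compound exposure of the mec2-1 yeast strain, which is defective in DNA damage repair or cell cycle control.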
# [6] = NCI Yeast Anticancer Drug Screen. Data for the rad14 strain (AID 159);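 also: 0% = growth of vehicle-treated control cultures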; conditions: S. cerevisiae rad14 strain growth inhibition, active compounds read high
# How it was run: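 Inhibition of growth is reported for a repair-deficient yeast mutant following compound treatment, calculated relative to cultures that received vehicle.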
# [7] = NCI Yeast Anticancer Drug Screen. Data for the sgs1 mgt1 strain (AID 161);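 also: 0% = growth of cultures given vehicle only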; conditions: S. cerevisiae sgs1 mgt1 strain, active compounds read high
# How it was run: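 This yeast growth screen uses a strain with defined DNA-repair lesions; compound-treated growth is compared with vehicle-treated growth.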
# [8] = NCI Yeast Anticancer Drug Screen. Data for the CLN2oe strain (AID 163);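 also: 0% = growth of vehicle-only control cultures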; conditions: S. cerevisiae CLN2oe strain, active compounds read high
# How it was run: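 Compound-treated yeast; growth vs vehicle ctrl = % inhibition. Genetically altered strain (cell-cycle control).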
# [9] = NCI Yeast Anticancer Drug Screen. Data for the cln2 rad14 strain (AID 165);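 also: 0% = growth equal to vehicle treated cultures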; conditions: S. cerevisiae cln2 rad14 strain, active compounds read high
# How it was run: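 Growth inhibition, relative to vehicle-treated controls, is the read-out. The test organism is a yeast strain with defined genetic alterations, cln2 rad14.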
# [10] = NCI Yeast Anticancer Drug Screen. Data for the bub3 strain (AID 167); conditions: S. cerevisiae bub3 mutant strain, active compounds read high
# How it was run: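 Mutant yeast screening strain plus compound; vehicle-treated cultures serve as the 0% inhibition reference.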
# [11] = NCI Yeast Anticancer Drug Screen. Data for the wt2 strain (AID 169); conditions: S. cerevisiae wt2 strain growth inhibition, active compounds read high
# How it was run: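 Compound exposure of yeast; growth compared with vehicle controls; inhibition reported.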
# [12] = NCI Yeast Anticancer Drug Screen. Data for the mlh1 strain (AID 171);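 also: 0% = growth of vehicle-treated control cultures of the same strain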; conditions: S. cerevisiae mlh1 strain growth inhibition, active compounds read high
# How it was run: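 Compounds are applied to a genetically altered yeast strain, and its growth is compared with that of vehicle-treated cultures to give percent inhibition.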
# [13] = NCI Yeast Anticancer Drug Screen. Data for the sgs1 strain (AID 173);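 also: 0% = growth of vehicle-only control cultures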; conditions: S. cerevisiae sgs1 mutant, active compounds read high
# How it was run: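 Compounds applied to genetically altered yeast; growth compared with vehicle-treated cultures to give % inhibition.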
# [14] = NCI Yeast Anticancer Drug Screen. Data for the mlh1 rad18 strain (AID 175); conditions: S. cerevisiae mlh1 rad18 strain growth inhibition, active compounds read high
# How it was run: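 Cells of a genetically altered yeast strain, deficient in DNA damage repair, were treated with compound. Their growth was then compared with that of vehicle-treated cultures to give inhibition.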
# [15] = NCI Yeast Anticancer Drug Screen. Data for the mgt1 strain (AID 153); conditions: S. cerevisiae mgt1 mutant growth inhibition, active compounds read high
# How it was run: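 Growth inhibition relative to vehicle controls was scored for the mgt1 yeast strain after compound exposure.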
# [16] = NCI Yeast Anticancer Drug Screen. Data for the rad18 strain (AID 177); conditions: S. cerevisiae rad18 mutant growth inhibition, active compounds read high
# How it was run: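 Compounds are applied to a repair-deficient yeast strain, and growth is compared with that of vehicle-treated cultures to give percent inhibition.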
# [17] = at 5.0 µM (retest, dose inferred, filed as 0.5)
# [18] = at 50.0 µM (retest, dose inferred, filed as 5.0)
structure (smiles),measurement,setting,value
O=C1c2ccccc2-c2nc3ccccc3nc21,growth inhibition,[1]; at 1.2 µM,-27%
same,growth inhibition,[1]; at 3.7 µM,-30%
same,growth inhibition,[1]; at 11.0 µM,-10%
same,growth inhibition,[1]; at 33.0 µM,90% (active)
same,growth inhibition,[1]; at 100.0 µM,91% (active)
same,growth inhibition,[2]; at 1.2 µM,-20%
same,growth inhibition,[2]; at 3.7 µM,-17%
same,growth inhibition,[2]; at 11.0 µM,-11%
same,growth inhibition,[2]; at 33.0 µM,33%
same,growth inhibition,[2]; at 100.0 µM,66%
same,growth inhibition,[3]; at 1.2 µM,3%
same,growth inhibition,[3]; at 3.7 µM,28%
same,growth inhibition,[3]; at 11.0 µM,79% (active)
same,growth inhibition,[3]; at 33.0 µM,95% (active)
same,growth inhibition,[3]; at 100.0 µM,81% (active)
same,growth inhibition,[4]; at 1.2 µM,-6%
same,growth inhibition,[4]; at 3.7 µM,-15%
same,growth inhibition,[4]; [17],80% (active)
same,growth inhibition,[4]; at 11.0 µM,0%
same,growth inhibition,[4]; at 33.0 µM,85% (active)
same,growth inhibition,[4]; [18],97% (active)
same,growth inhibition,[4]; at 50.0 µM,-20.6%
same,growth inhibition,[4]; at 100.0 µM,83% (active)
same,growth inhibition,[5]; at 1.2 µM,-79%
same,growth inhibition,[5]; at 3.7 µM,-54%
same,growth inhibition,[5]; [17],83% (active)
same,growth inhibition,[5]; at 11.0 µM,-41%
same,growth inhibition,[5]; at 33.0 µM,50%
same,growth inhibition,[5]; [18],98% (active)
same,growth inhibition,[5]; at 50.0 µM,-35.1%
same,growth inhibition,[5]; at 100.0 µM,67%
same,growth inhibition,[6]; at 1.2 µM,-43%
same,growth inhibition,[6]; at 3.7 µM,-39%
same,growth inhibition,[6]; at 11.0 µM,-31%
same,growth inhibition,[6]; at 33.0 µM,15%
same,growth inhibition,[6]; at 100.0 µM,46%
same,growth inhibition,[7]; [17],-21%
same,growth inhibition,[7]; [18],25%
same,growth inhibition,[7]; at 50.0 µM,-24.4%
same,growth inhibition,[8]; at 1.2 µM,-38%
same,growth inhibition,[8]; at 3.7 µM,-18%
same,growth inhibition,[8]; at 11.0 µM,-39%
same,growth inhibition,[8]; at 33.0 µM,-9%
same,growth inhibition,[8]; at 100.0 µM,34%
same,growth inhibition,[9]; [17],25%
same,growth inhibition,[9]; [18],52%
same,growth inhibition,[9]; at 50.0 µM,3.35%
same,growth inhibition,[10]; at 1.2 µM,-19%
same,growth inhibition,[10]; at 3.7 µM,-13%
same,growth inhibition,[10]; [17],21%
same,growth inhibition,[10]; at 11.0 µM,-11%
same,growth inhibition,[10]; at 33.0 µM,46%
same,growth inhibition,[10]; [18],39%
same,growth inhibition,[10]; at 50.0 µM,-14.2%
same,growth inhibition,[10]; at 100.0 µM,66%
same,growth inhibition,[11]; at 1.2 µM,-25%
same,growth inhibition,[11]; at 3.7 µM,-22%
same,growth inhibition,[11]; at 11.0 µM,-10%
same,growth inhibition,[11]; at 33.0 µM,28%
same,growth inhibition,[11]; at 100.0 µM,61%
same,growth inhibition,[12]; at 1.2 µM,-31%
same,growth inhibition,[12]; at 3.7 µM,-30%
same,growth inhibition,[12]; at 11.0 µM,-25%
same,growth inhibition,[12]; at 33.0 µM,-1%
same,growth inhibition,[12]; at 100.0 µM,61%
same,growth inhibition,[13]; at 1.2 µM,-48%
same,growth inhibition,[13]; at 3.7 µM,-57%
same,growth inhibition,[13]; at 11.0 µM,-57%
same,growth inhibition,[13]; at 33.0 µM,-19%
same,growth inhibition,[13]; at 100.0 µM,36%
same,growth inhibition,[14]; [17],84% (active)
same,growth inhibition,[14]; [18],99% (active)
same,growth inhibition,[14]; at 50.0 µM,66.7%
Cc1ccc(CCC2=CCCc3c2ccc2ccccc32)cc1,growth inhibition,[1]; at 1.2 µM,-1%
same,growth inhibition,[1]; at 3.7 µM,-3%
same,growth inhibition,[1]; at 11.0 µM,0%
same,growth inhibition,[1]; at 33.0 µM,1%
same,growth inhibition,[1]; at 100.0 µM,0%
same,growth inhibition,[2]; at 1.2 µM,-3%
same,growth inhibition,[2]; at 3.7 µM,-4%
same,growth inhibition,[2]; at 11.0 µM,-5%
same,growth inhibition,[2]; at 33.0 µM,-8%
same,growth inhibition,[2]; at 100.0 µM,-9%
same,growth inhibition,[3]; at 1.2 µM,-3%
same,growth inhibition,[3]; at 3.7 µM,5%
same,growth inhibition,[3]; at 11.0 µM,13%
same,growth inhibition,[3]; at 33.0 µM,40%
same,growth inhibition,[3]; at 100.0 µM,58%
same,growth inhibition,[15]; at 1.2 µM,-4%
same,growth inhibition,[15]; at 3.7 µM,-3%
same,growth inhibition,[15]; at 11.0 µM,-3%
same,growth inhibition,[15]; at 33.0 µM,-8%
same,growth inhibition,[15]; at 100.0 µM,-39%
same,growth inhibition,[4]; at 1.2 µM,-1%
same,growth inhibition,[4]; at 3.7 µM,-2%
same,growth inhibition,[4]; [17],-7%
same,growth inhibition,[4]; at 11.0 µM,0%
same,growth inhibition,[4]; at 33.0 µM,-1%
same,growth inhibition,[4]; [18],-25%
same,growth inhibition,[4]; at 50.0 µM,11.1%
same,growth inhibition,[4]; at 100.0 µM,2%
same,growth inhibition,[5]; at 1.2 µM,-4%
same,growth inhibition,[5]; at 3.7 µM,-5%
same,growth inhibition,[5]; [17],44%
same,growth inhibition,[5]; at 11.0 µM,-5%
same,growth inhibition,[5]; at 33.0 µM,-4%
same,growth inhibition,[5]; [18],31%
same,growth inhibition,[5]; at 50.0 µM,6.45%
same,growth inhibition,[5]; at 100.0 µM,5%
same,growth inhibition,[7]; [17],5%
same,growth inhibition,[7]; [18],10%
same,growth inhibition,[7]; at 50.0 µM,33%
same,growth inhibition,[8]; at 1.2 µM,-5%
same,growth inhibition,[8]; at 3.7 µM,-2%
same,growth inhibition,[8]; at 11.0 µM,-9%
same,growth inhibition,[8]; at 33.0 µM,-5%
same,growth inhibition,[8]; at 100.0 µM,9%
same,growth inhibition,[9]; [17],6%
same,growth inhibition,[9]; [18],-10%
same,growth inhibition,[9]; at 50.0 µM,16.8%
same,growth inhibition,[10]; at 1.2 µM,-4%
same,growth inhibition,[10]; at 3.7 µM,-2%
same,growth inhibition,[10]; [17],63%
same,growth inhibition,[10]; at 11.0 µM,-4%
same,growth inhibition,[10]; at 33.0 µM,5%
same,growth inhibition,[10]; [18],84% (active)
same,growth inhibition,[10]; at 50.0 µM,33.8%
same,growth inhibition,[10]; at 100.0 µM,15%
same,growth inhibition,[11]; at 1.2 µM,-3%
same,growth inhibition,[11]; at 3.7 µM,-5%
same,growth inhibition,[11]; at 11.0 µM,-5%
same,growth inhibition,[11]; at 33.0 µM,-8%
same,growth inhibition,[11]; at 100.0 µM,-8%
same,growth inhibition,[12]; at 1.2 µM,-3%
same,growth inhibition,[12]; at 3.7 µM,-4%
same,growth inhibition,[12]; at 11.0 µM,-4%
same,growth inhibition,[12]; at 33.0 µM,-1%
same,growth inhibition,[12]; at 100.0 µM,4%
same,growth inhibition,[13]; at 1.2 µM,-5%
same,growth inhibition,[13]; at 3.7 µM,-4%
same,growth inhibition,[13]; at 11.0 µM,-1%
same,growth inhibition,[13]; at 33.0 µM,0%
same,growth inhibition,[13]; at 100.0 µM,3%
same,growth inhibition,[14]; [17],38%
same,growth inhibition,[14]; [18],16%
same,growth inhibition,[14]; at 50.0 µM,16.9%
same,growth inhibition,[16]; at 1.2 µM,-4%
same,growth inhibition,[16]; at 3.7 µM,-1%
same,growth inhibition,[16]; at 11.0 µM,-2%
same,growth inhibition,[16]; at 33.0 µM,-2%
same,growth inhibition,[16]; at 100.0 µM,2%
